Results on eleven compounds are retold here after PubChem BioAssay (NCI).

Some test systems named below: EKVX NSCLC; SN12C renal; UO-31 renal; TK-10 renal; ACHN renal; CAKI-1 renal; A498 renal; CCRF-CEM leukemia; MOLT-4 leukemia; RPMI-8226 leukemia; OVCAR-8 ovarian; OVCAR-5 ovarian; OVCAR-4 ovarian; SK-OV-3 ovarian; IGROV1 ovarian; HS 578T breast; NCI/ADR-RES ovarian; OVCAR-3 ovarian; SR leukemia.
Common to all, as to assay: NCI-60 one-dose screen, 48 h (100 = growth as untreated, 0 = no growth, -100 = all killed)
Holding throughout (settings): 10 µM unless noted

The panel holds about 83,000 compounds, 20% with a hit somewhere; the sample as a whole holds those more often.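 How to read the values: 0–100, growth inhibition (40 = 60% inhibited); 0, no net growth; -100 to 0, cell death (-40 = 40% of starting cells died; -100 = all dead).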 A number with no mark means an inactive call. Active and inactive are the calls of the source. The calls were made as follows: active = growth percent below 10; inactive = the rest.

As for `O=CN(SSN(C=O)C1CCCCC1)C1CCCCC1`, the growth is 95.3% in the experiment with EKVX NSCLC; 99.7% in the experiment on SN12C renal; 60.6% with UO-31 renal; 106% with TK-10 renal; 105% with ACHN renal; 101% in the experiment on CAKI-1 renal. The growth is 116% with A498 renal; 111% with CCRF-CEM leukemia; 65.2% with MOLT-4 leukemia; 120% in the experiment on RPMI-8226 leukemia; 104% in the experiment with OVCAR-8 ovarian; 113% with OVCAR-5 ovarian. The growth in the experiment on OVCAR-4 ovarian was 101%; in the experiment with SK-OV-3 ovarian, 113%; in the experiment on IGROV1 ovarian, 100%; in the experiment with HS 578T breast it was 112%; in the experiment with NCI/ADR-RES ovarian it was 116%.

Turning to `O=C(CS(=O)c1oc(-c2cccs2)nc1S(=O)(=O)c1ccc(Br)cc1)c1ccccc1` (configuration not stated), the growth is 111% in the experiment with EKVX NSCLC; 96.2% in the experiment on SN12C renal; 80.3% in the experiment with UO-31 renal; 104% with TK-10 renal; 94.1% in the experiment with ACHN renal; 90.9% in the experiment on CAKI-1 renal. Further, the growth with A498 renal was 49.1%; with CCRF-CEM leukemia it was 94.1%; in the experiment with MOLT-4 leukemia it was 94.2%; with RPMI-8226 leukemia, 91.8%; with OVCAR-8 ovarian, 91.4%; with OVCAR-5 ovarian, 89.2%. In addition, the growth in the experiment on OVCAR-4 ovarian is 75.2%; with SK-OV-3 ovarian it was 89.8%; in the experiment on IGROV1 ovarian, 101%; with OVCAR-3 ovarian it was 103%; with HS 578T breast it was 79.5%; in the experiment on NCI/ADR-RES ovarian it was 93.8%.

Consider `CS(=O)(=O)Nc1cc(-c2ccc3ncnc(Nc4cccc(Cl)c4F)c3c2)cnc1Cl`, for which the growth in the experiment with EKVX NSCLC is 44.7%; in the experiment on SN12C renal, 37.4%; in the experiment on UO-31 renal, 28.8%; in the experiment on TK-10 renal it was 34.8%; in the experiment with ACHN renal, 66.5%; in the experiment with CAKI-1 renal it was 19.8%. The growth with A498 renal was -32.5% (active); with CCRF-CEM leukemia, 30.4%; with MOLT-4 leukemia, 27.3%; with SR leukemia, 43.5%; in the experiment on OVCAR-8 ovarian it was 60.8%; with OVCAR-5 ovarian, 38.3%. Also, the growth in the experiment with OVCAR-4 ovarian was 77.2%; in the experiment with SK-OV-3 ovarian, 30.5%; in the experiment on IGROV1 ovarian, -8.72% (active); in the experiment on OVCAR-3 ovarian it was 25%; in the experiment with HS 578T breast it was -3.32% (active); with NCI/ADR-RES ovarian it was 86.9%.

For `CCCSc1nc2ccc(C)cc2cc1/C=[N+](\[O-])c1ccccc1`, the growth in the experiment on EKVX NSCLC was 80.6%; in the experiment with SN12C renal, 26.1%; in the experiment with UO-31 renal, 44.7%; with TK-10 renal it was 89.5%; in the experiment with ACHN renal it was 49.2%; with CAKI-1 renal, 70.5%. In addition, the growth was 11.2% in the experiment with CCRF-CEM leukemia; 27.2% in the experiment on MOLT-4 leukemia; 17.1% with RPMI-8226 leukemia; 12.4% in the experiment with OVCAR-8 ovarian; 74.3% with OVCAR-5 ovarian; 55% in the experiment on OVCAR-4 ovarian. Also, the growth in the experiment on SK-OV-3 ovarian is 75.1%; with IGROV1 ovarian it was 44.4%; with OVCAR-3 ovarian, -12% (active); in the experiment with HS 578T breast it was 48.6%; in the experiment with NCI/ADR-RES ovarian, 7.89% (active).

Regarding `C#C[C@]1(O)CC[C@H]2[C@@H]3CC=C4c5sc(Nc6ccccc6)nc5CC[C@]4(C)[C@H]3CC[C@@]21C`, the growth with EKVX NSCLC is 36.3%; in the experiment with SN12C renal it was 29.2%; in the experiment with UO-31 renal it was 13.5%; in the experiment on TK-10 renal, 56.8%; in the experiment on ACHN renal, 20.1%; in the experiment on CAKI-1 renal, 21.5%. Moreover, the growth was -37.1% (active) with A498 renal; 6.66% (active) with CCRF-CEM leukemia; 7.73% (active) in the experiment on MOLT-4 leukemia; -32.1% (active) with RPMI-8226 leukemia; 33.8% in the experiment with OVCAR-8 ovarian; 52% with OVCAR-5 ovarian. Also, the growth in the experiment with OVCAR-4 ovarian is 51.6%; with SK-OV-3 ovarian, -35.3% (active); in the experiment on IGROV1 ovarian, 46.7%; with OVCAR-3 ovarian, 31.5%; in the experiment with HS 578T breast, -19.9% (active); with NCI/ADR-RES ovarian, 38.2%.

`O=C(Nn1c(NCC(=O)N2c3ccccc3Sc3ccccc32)nnc1-c1ccc(O)cc1)c1ccccc1`: the growth is 103% with EKVX NSCLC; 90.9% in the experiment with SN12C renal; 91.1% in the experiment on UO-31 renal; 104% in the experiment with TK-10 renal; 98.8% with ACHN renal; 101% in the experiment on CAKI-1 renal. The growth in the experiment with A498 renal is 100%; in the experiment with CCRF-CEM leukemia, -2.21% (active); with MOLT-4 leukemia, 125%; with RPMI-8226 leukemia, 101%; with OVCAR-8 ovarian it was 104%; in the experiment on OVCAR-5 ovarian, 90.4%. In addition, the growth with OVCAR-4 ovarian is 105%; in the experiment with SK-OV-3 ovarian, 101%; in the experiment with IGROV1 ovarian, 102%; in the experiment on OVCAR-3 ovarian it was 114%; with HS 578T breast, 108%; in the experiment with NCI/ADR-RES ovarian, 93.7%.

With `C=CCc1cc(C)ccc1NC(C(=O)NCC(=O)OC)c1ccccc1` (configuration not stated), the growth was 93.9% with EKVX NSCLC; 91.4% in the experiment with SN12C renal; 106% in the experiment with TK-10 renal; 98.5% in the experiment with ACHN renal; 88.1% in the experiment with CAKI-1 renal; 94.6% in the experiment on A498 renal. Further, the growth with CCRF-CEM leukemia was 105%; in the experiment with MOLT-4 leukemia, 97.1%; in the experiment with SR leukemia, 95%; with OVCAR-8 ovarian, 100%; in the experiment on OVCAR-5 ovarian, 86.7%; with OVCAR-4 ovarian, 105%. For the same compound, the growth in the experiment on SK-OV-3 ovarian was 91.2%; with OVCAR-3 ovarian, 105%; in the experiment on HS 578T breast, 106%; with NCI/ADR-RES ovarian it was 92.7%.

In the case of `Cc1nc2cnc(N)c(C#Cc3cncc(C(=O)Nc4ccc(CN5CCN(C)CC5)c(C(F)(F)F)c4)c3)c2nc1C`, the growth with EKVX NSCLC is 7.92% (active); in the experiment on SN12C renal, 9.49% (active); in the experiment with UO-31 renal it was 2.11% (active); in the experiment on TK-10 renal, 4.77% (active); with ACHN renal it was 0.0511% (active); in the experiment on CAKI-1 renal, -36.4% (active). Besides, the growth in the experiment on A498 renal is -81% (active); with CCRF-CEM leukemia, 13.7%; with MOLT-4 leukemia it was 8.72% (active); in the experiment on RPMI-8226 leukemia, -23% (active); with OVCAR-8 ovarian it was 10.4%; with OVCAR-5 ovarian, 8.89% (active). In addition, the growth in the experiment with OVCAR-4 ovarian is -10.9% (active); in the experiment on SK-OV-3 ovarian, 8.06% (active); in the experiment with IGROV1 ovarian it was -10.4% (active); in the experiment with OVCAR-3 ovarian, 8.72% (active); in the experiment with HS 578T breast, -20.2% (active); in the experiment on NCI/ADR-RES ovarian, 36.1%.

In the case of `Cc1ccc(-c2nc(N3CCN(CC(=O)Nc4ccc(Cl)c(C(F)(F)F)c4)CC3)c3ccccc3n2)cc1`, the growth with EKVX NSCLC is 87.3%; in the experiment on SN12C renal, 94.6%; in the experiment with UO-31 renal it was 65.6%; in the experiment with TK-10 renal it was 101%; in the experiment with ACHN renal, 95%; with CAKI-1 renal, 80.2%. Also, the growth with A498 renal is 74.6%; in the experiment on CCRF-CEM leukemia it was 89.5%; in the experiment with MOLT-4 leukemia, 62.6%; in the experiment with SR leukemia, 87.2%; with OVCAR-8 ovarian it was 88.9%; in the experiment on OVCAR-5 ovarian it was 89.9%. Moreover, the growth with OVCAR-4 ovarian was 102%; in the experiment on SK-OV-3 ovarian it was 84.7%; with IGROV1 ovarian, 99.8%; with OVCAR-3 ovarian it was 102%; in the experiment with HS 578T breast, 97.2%; with NCI/ADR-RES ovarian it was 86.5%.

As to `CCCCCCNC(=O)Oc1ccc(/C(=C(\C)c2ccc(Cl)cc2)c2ccc(OCCN3CCCCC3)cc2)cc1`, the growth with EKVX NSCLC was 52.8%; with SN12C renal it was 55.9%; in the experiment with TK-10 renal, 89.6%; with ACHN renal, 76.3%; in the experiment with CAKI-1 renal, 63.8%; in the experiment on A498 renal, 76.1%. Also, the growth in the experiment with CCRF-CEM leukemia is 34%; in the experiment with MOLT-4 leukemia it was 10.9%; in the experiment with SR leukemia, -22.4% (active); in the experiment on RPMI-8226 leukemia, 17.7%; with OVCAR-5 ovarian it was 72%; in the experiment on OVCAR-4 ovarian, 36.7%. Further, the growth is 56.3% with SK-OV-3 ovarian, 54.8% with IGROV1 ovarian, 65.2% in the experiment with HS 578T breast and 63.5% in the experiment with NCI/ADR-RES ovarian.

Consider `COc1cc(C)c(Cc2cnc(N)nc2N)cc1OC`, for which the growth was 100% in the experiment with EKVX NSCLC; 105% in the experiment on SN12C renal; 88.4% in the experiment on UO-31 renal; 116% with TK-10 renal; 96.6% in the experiment on ACHN renal; 97.8% in the experiment on CAKI-1 renal. The growth in the experiment on A498 renal is 107%; with CCRF-CEM leukemia it was 108%; in the experiment on MOLT-4 leukemia, 62.6%; in the experiment with RPMI-8226 leukemia, 82.1%; with OVCAR-8 ovarian, 105%; in the experiment with OVCAR-5 ovarian, 99.6%. Besides, the growth is 99.5% in the experiment on OVCAR-4 ovarian; 105% in the experiment on SK-OV-3 ovarian; 95.1% with IGROV1 ovarian; 114% in the experiment with OVCAR-3 ovarian; 103% in the experiment with HS 578T breast; 104% in the experiment with NCI/ADR-RES ovarian.
